The text below walks through data of ChEMBL document CHEMBL2218924, “A broad activity screen in support of a chemogenomic map for kinase signalling research and drug discovery” (Biochem J, 2013).

The term residual activity denotes the signal under treatment as a percentage of the control signal.

Assay [1] has as its target T1, Serine/threonine-protein kinase TBK1 (Homo sapiens) (UniProt Q9UHD2).
T1 sequence (whole entry): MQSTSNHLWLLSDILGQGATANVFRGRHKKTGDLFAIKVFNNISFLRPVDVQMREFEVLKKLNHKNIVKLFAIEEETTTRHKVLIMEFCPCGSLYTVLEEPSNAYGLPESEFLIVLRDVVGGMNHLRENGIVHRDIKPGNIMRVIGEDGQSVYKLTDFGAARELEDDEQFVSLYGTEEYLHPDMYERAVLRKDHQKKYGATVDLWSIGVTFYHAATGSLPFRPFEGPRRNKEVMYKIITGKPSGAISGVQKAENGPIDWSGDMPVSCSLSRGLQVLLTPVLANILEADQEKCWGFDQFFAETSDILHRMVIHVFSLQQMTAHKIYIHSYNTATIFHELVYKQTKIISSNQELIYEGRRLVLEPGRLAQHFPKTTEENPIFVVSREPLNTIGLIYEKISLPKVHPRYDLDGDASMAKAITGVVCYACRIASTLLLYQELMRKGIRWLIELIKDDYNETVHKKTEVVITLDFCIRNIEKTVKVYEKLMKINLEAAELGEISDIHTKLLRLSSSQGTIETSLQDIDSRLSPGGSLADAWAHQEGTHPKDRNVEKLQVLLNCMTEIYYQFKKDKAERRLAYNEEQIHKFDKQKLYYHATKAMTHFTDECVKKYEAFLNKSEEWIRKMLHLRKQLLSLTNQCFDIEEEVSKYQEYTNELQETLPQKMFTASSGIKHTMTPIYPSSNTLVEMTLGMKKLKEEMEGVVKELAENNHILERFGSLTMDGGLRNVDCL
The note with it: at 10 µM.

Assay [2] deals with T2, TGF-beta receptor type-1 (Homo sapiens) (UniProt P36897).
T2 sequence (whole entry): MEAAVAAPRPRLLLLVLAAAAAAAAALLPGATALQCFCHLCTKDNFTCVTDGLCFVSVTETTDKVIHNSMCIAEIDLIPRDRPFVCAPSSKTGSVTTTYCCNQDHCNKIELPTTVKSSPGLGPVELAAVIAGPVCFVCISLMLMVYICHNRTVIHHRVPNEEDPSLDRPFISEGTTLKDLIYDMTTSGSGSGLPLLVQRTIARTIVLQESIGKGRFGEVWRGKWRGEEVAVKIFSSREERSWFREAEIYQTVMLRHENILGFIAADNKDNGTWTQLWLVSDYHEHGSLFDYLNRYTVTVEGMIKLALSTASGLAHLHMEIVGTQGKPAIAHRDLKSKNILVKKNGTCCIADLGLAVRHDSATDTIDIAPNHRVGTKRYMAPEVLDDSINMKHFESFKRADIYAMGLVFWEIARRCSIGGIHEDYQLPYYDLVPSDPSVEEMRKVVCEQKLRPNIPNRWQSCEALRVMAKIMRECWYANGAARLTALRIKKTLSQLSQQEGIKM
The following applies: at 1 µM.

In assay [3] the target is T2, TGF-beta receptor type-1 (Homo sapiens). The following applies: at 10 µM.
The target in assay [4] is Insulin-like growth factor 1 receptor (Homo sapiens) (UniProt P08069). The note with it: at 1 µM.
Assay [5] has the same target. The note with it: at 10 µM.
Assay [6] deals with T3, Inhibitor of nuclear factor kappa-B kinase subunit alpha (Homo sapiens) (UniProt O15111).
T3 sequence (whole entry): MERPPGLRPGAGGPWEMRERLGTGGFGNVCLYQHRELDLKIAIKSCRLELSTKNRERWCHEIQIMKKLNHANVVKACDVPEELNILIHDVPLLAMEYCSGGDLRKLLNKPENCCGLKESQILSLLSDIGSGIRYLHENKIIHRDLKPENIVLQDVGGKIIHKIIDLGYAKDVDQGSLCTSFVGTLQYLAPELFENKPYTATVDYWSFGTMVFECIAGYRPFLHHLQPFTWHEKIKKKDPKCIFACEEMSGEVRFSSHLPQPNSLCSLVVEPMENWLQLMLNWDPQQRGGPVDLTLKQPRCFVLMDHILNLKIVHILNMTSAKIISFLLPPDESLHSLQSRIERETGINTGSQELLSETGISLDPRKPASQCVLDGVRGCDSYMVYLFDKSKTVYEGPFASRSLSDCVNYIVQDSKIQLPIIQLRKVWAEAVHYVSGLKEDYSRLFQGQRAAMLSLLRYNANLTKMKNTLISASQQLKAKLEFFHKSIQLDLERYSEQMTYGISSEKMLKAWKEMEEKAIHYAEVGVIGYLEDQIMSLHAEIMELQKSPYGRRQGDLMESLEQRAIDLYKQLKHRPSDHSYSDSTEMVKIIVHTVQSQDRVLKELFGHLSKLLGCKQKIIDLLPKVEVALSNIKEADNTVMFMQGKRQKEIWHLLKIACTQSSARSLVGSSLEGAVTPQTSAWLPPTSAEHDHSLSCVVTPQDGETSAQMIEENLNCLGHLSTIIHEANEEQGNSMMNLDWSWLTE
The following applies: at 1 µM.

Assay [7] has as its target T3, Inhibitor of nuclear factor kappa-B kinase subunit alpha (Homo sapiens). The note with it: at 10 µM.
For assay [8], the target named is T4, Inhibitor of nuclear factor kappa-B kinase subunit beta (Homo sapiens) (UniProt O14920).
T4 sequence (whole entry): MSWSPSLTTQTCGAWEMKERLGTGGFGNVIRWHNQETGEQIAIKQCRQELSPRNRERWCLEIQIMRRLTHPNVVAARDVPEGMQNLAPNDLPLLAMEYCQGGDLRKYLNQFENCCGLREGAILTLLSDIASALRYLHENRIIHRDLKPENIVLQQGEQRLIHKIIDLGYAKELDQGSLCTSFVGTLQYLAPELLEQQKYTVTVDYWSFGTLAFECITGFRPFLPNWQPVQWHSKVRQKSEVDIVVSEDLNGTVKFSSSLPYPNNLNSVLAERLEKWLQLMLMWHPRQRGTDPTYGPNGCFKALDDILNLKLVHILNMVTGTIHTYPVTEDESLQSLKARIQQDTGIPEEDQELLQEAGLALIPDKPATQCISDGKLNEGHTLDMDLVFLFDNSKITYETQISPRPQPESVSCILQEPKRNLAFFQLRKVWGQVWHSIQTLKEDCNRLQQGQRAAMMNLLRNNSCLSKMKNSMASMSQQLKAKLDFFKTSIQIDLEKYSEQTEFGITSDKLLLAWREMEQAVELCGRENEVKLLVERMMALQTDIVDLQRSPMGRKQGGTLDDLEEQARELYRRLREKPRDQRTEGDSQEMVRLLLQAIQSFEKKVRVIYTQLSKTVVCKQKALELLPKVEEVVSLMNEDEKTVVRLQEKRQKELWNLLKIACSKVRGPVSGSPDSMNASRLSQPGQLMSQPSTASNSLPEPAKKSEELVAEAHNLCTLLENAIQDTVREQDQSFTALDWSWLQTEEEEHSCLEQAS
The following applies: at 1 µM.

Assay [9] deals with T4, Inhibitor of nuclear factor kappa-B kinase subunit beta (Homo sapiens). The following applies: at 10 µM.
For assay [10], the target named is Insulin receptor (Homo sapiens) (UniProt P06213). The note with it: at 1 µM.
Chain of Insulin receptor (Homo sapiens) (P06213 28-758 limits assumed): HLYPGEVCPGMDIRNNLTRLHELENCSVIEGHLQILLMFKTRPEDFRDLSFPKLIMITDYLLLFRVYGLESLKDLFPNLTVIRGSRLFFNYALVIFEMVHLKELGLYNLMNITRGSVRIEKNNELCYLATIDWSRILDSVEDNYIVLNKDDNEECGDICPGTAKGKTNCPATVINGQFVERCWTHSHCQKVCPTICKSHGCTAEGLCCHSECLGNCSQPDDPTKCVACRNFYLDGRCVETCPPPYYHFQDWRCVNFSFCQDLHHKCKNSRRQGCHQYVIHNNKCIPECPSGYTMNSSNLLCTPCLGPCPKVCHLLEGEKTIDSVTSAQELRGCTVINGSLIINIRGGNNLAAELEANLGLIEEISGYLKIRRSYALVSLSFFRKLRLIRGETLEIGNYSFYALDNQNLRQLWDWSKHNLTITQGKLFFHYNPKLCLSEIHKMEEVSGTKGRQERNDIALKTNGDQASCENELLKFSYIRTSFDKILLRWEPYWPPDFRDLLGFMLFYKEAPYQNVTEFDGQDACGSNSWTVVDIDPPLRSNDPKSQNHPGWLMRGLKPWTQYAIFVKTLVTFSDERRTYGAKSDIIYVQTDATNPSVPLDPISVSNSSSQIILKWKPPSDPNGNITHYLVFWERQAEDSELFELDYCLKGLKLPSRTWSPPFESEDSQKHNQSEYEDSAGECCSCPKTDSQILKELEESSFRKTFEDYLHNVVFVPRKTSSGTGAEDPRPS
Chain of Insulin receptor (Homo sapiens) (P06213 763-1382 limits assumed): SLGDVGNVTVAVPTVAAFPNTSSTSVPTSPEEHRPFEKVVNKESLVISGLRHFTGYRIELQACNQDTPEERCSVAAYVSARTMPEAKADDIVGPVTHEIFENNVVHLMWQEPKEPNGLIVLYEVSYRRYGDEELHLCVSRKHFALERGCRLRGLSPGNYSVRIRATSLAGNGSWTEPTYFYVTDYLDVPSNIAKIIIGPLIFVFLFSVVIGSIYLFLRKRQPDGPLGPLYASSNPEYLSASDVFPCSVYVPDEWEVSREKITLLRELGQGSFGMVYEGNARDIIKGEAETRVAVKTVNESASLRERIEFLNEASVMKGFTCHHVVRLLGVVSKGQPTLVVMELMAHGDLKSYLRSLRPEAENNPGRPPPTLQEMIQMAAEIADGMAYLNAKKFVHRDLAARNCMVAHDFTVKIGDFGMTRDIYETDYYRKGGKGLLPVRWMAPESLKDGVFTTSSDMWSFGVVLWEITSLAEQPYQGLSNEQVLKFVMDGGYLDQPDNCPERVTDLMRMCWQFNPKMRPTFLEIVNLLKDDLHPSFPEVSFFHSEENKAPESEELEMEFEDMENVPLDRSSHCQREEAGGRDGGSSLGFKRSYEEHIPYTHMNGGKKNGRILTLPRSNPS

Chain of Insulin-like growth factor 1 receptor (Homo sapiens) (P08069 31-736 limits assumed): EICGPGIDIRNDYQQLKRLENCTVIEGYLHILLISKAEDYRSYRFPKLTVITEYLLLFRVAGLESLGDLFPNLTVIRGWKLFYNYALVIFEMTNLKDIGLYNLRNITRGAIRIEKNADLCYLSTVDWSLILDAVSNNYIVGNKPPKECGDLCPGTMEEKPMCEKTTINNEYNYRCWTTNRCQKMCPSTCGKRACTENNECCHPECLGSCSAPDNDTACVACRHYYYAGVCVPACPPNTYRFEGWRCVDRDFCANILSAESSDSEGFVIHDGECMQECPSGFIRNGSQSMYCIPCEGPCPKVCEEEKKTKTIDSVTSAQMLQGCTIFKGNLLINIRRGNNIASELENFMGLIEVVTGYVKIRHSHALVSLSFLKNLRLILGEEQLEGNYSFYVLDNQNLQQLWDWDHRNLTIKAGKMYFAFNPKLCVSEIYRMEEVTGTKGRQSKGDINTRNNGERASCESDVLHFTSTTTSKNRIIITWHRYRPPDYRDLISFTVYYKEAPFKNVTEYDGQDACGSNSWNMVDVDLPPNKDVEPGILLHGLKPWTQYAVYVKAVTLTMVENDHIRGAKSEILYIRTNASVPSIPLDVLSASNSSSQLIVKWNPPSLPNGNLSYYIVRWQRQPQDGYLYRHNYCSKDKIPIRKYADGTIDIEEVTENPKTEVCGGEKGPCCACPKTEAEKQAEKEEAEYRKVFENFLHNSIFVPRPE
Chain of Insulin-like growth factor 1 receptor (Homo sapiens) (P08069 741-1367 limits assumed): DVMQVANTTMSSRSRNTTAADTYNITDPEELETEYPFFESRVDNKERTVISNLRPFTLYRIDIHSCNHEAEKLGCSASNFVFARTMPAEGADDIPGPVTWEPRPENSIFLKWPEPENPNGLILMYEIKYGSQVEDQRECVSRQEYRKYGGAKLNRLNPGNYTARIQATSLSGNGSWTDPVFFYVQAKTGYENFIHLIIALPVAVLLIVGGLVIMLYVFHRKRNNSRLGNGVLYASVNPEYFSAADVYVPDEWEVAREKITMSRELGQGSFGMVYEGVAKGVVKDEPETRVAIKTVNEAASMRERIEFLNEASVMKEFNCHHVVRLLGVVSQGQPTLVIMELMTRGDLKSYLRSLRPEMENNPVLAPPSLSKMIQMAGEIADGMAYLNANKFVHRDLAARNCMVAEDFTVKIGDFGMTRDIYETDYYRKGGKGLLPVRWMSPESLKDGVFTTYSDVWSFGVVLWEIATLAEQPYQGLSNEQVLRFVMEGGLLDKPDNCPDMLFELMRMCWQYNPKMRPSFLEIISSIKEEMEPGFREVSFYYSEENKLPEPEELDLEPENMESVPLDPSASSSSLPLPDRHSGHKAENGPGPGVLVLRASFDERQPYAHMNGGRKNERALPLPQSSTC

With `O=C(O)c1ccc2c3c1cccc3c(=O)n1c3ccccc3nc21`, the residual activity in assay [1] stood at 4%; in assay [2] it was 111%; in assay [3] it was 102%; in assay [4], 113%; in assay [5] it was 107%; in [6], 109%. Further, the residual activity in assay [7] turned out to be 106%; in assay [8], 112%; in assay [9], 93%; in [10], 117%.
